{"source": "PubChem BioAssay AID1851", "about": "(National Center for Advancing Translational Sciences (NCATS), 2009)", "note": "Among all 16,000 compounds or so, about 2,600 (16%) were called active. About 20% were inconclusive and are not listed. The call rests on the fitted dose curve; in most records, active means well fitted curve in the direction sought with a large enough effect; inconclusive means small, poorly fitted or top-dose-only effect, or effect the other way; inactive means no such curve, though single readings can be large or run the other way. The list is a sample of the results. On the % scale 0 is the no-effect control and ±100 the full control effect."}
{"molecular_target": "Cytochrome P450 2D6 (Homo sapiens) (UniProt P10635)", "sequence (P10635 whole entry, looked up)": "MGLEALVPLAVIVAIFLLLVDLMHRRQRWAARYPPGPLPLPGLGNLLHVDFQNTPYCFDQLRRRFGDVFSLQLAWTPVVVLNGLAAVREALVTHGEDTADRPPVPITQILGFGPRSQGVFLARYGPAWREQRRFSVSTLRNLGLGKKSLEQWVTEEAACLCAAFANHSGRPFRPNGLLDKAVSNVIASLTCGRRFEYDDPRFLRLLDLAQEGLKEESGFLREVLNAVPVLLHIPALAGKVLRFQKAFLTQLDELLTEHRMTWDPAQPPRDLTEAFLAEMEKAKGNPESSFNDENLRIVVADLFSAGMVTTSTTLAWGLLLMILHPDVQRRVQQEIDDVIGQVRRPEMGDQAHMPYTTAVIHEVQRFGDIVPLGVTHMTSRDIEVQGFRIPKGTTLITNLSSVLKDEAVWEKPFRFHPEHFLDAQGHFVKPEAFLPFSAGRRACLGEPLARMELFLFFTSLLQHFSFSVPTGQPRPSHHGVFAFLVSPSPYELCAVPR", "assay": "Cytochrome panel assay with activity outcomes", "conditions": "recombinant CYP, pro-luciferin dealkylation, luminescence, p450-cyp2d6; series mostly up to 57.1 µM"}
{"smiles": "CC[C@@H](c1ccccc1)n1c(=O)n2n(c1=O)[C@H]1[C@H](O)[C@H]3O[C@@H]3/C(=N/OC/C=C(\\C)CCC=C(C)C)[C@@H]1CC2", "activity, negative = inhibition": "3.1% [at 11.4 µM] (inactive)"}
{"smiles": "O=S(=O)(c1ccccc1)c1cnc(-c2cccnc2)nc1-c1ccc(Cl)cc1Cl", "AC50": "inactive"}
{"smiles": "CN1CCN(c2ncc3ncc(=O)n(Cc4ccc(F)cc4)c3n2)CC1", "AC50": "inactive"}
{"smiles": "O=C(CCCN1CCC(O)(c2ccc(Br)cc2)CC1)c1ccc(F)cc1", "AC50": "3.98 µM (active)"}
{"smiles": "COCCn1c(=O)c(-c2cc(F)cc(F)c2)nc2cnc(N3CCN(C)CC3)nc21", "AC50": "inactive"}
{"smiles": "CCN1C(=O)C(CC(=O)Nc2ccc(Br)cc2)N(CCCc2ccccc2)C1=S", "note": "(centres undefined)", "AC50": "10 µM (active)"}
{"smiles": "COCC(=O)N1CCC[C@@]2(CCN(Cc3ccccc3OC)C2)C1", "AC50": "6.31 µM (active)"}
{"smiles": "Cc1ccc(NC(=O)CSCC(=O)Nc2ccc(N3CCOCC3)c(Cl)c2)cc1", "AC50": "14.1 µM (active)"}
{"smiles": "COc1ccc(Cc2nnc(NC(=O)c3ccco3)s2)cc1", "AC50": "inactive"}
{"smiles": "COCCCn1nnnc1SCC(=O)N1CCCC1", "AC50": "inactive"}
{"smiles": "C[C@@]12C[C@H](O)[C@@H]3[C@H](CCC4=CC(=O)CC[C@]43C)[C@H]1CC[C@@H]2c1csc(N)n1", "activity, negative = inhibition": "-10.6% [at 11.4 µM] (inactive)"}
{"smiles": "CC(C)c1nc2ccccn2c1NC1CCCCC1", "AC50": "3.16 µM (active)"}
{"smiles": "Cc1ccc(N=Nc2c(O)ccc3cc(S(=O)(=O)O)ccc23)cc1", "activity, negative = inhibition": "4.81% [at 11.4 µM] (inactive)"}
{"smiles": "CC(C)(C)N1C(=O)[C@H]2[C@H]3[C@H](O)[C@H](O)C/C(=N/NC(=O)OCc4ccccc4)[C@@H]3CC[C@@H]2C1=O", "activity, negative = inhibition": "-18.8% [at 11.4 µM] (inactive)"}
{"smiles": "Cc1cc(N2CCOCC2)ncc1[N+](=O)[O-]", "AC50": "inactive"}
{"smiles": "OC[C@@H]1O[C@@H](n2cnc3c(NC4CCCC4)ncnc32)[C@H](O)[C@H]1O", "AC50": "inactive"}
{"smiles": "COc1ncc2nc(-c3cccs3)c(=O)n(-c3ccccc3)c2n1", "AC50": "inactive"}
{"smiles": "CC(C)C(=O)NCCc1nc2ccccc2n1CCCOc1ccc(Cl)cc1", "AC50": "3.16 µM (active)"}
{"smiles": "NCCCCCC(=O)O", "AC50": "inactive"}
{"smiles": "CCCCSc1nc(C)cc(C)c1S(=O)(=O)c1ccccc1C", "AC50": "inactive"}
{"smiles": "c1ccc(CCSc2nccn2-c2ccccc2)cc1", "AC50": "1.41 µM (active)"}
{"smiles": "CCCn1nnnc1NC(=O)c1ccc(C)cc1Cl", "AC50": "inactive"}
{"smiles": "Cc1ccc(N(C(=O)c2csnn2)C(C(=O)NC(C)(C)C)c2cccs2)cc1", "note": "(centres undefined)", "AC50": "inactive"}
{"smiles": "COc1ccc(-c2nn3cnnc3s2)cc1OC", "AC50": "inactive"}
{"smiles": "COC(=O)c1sc2ncccc2c1OCc1c(Cl)cccc1Cl", "AC50": "inactive"}
{"smiles": "O=C(CCN1C(=O)C2C3C=CC(C3)C2C1=O)Nc1c(F)cccc1F", "note": "(centres undefined)", "AC50": "inactive"}
{"smiles": "Cc1nnc(N(C)C(=O)c2ccccn2)s1", "AC50": "inactive"}
{"smiles": "COc1ccc(-c2nc3cnc(Nc4ccccc4)nc3n(Cc3cccs3)c2=O)cc1", "AC50": "inactive"}
{"smiles": "COc1cc(Cl)c(CC(=O)c2c[nH]c3ccccc23)cc1OC", "activity, negative = inhibition": "-18% [at 11.4 µM] (inactive)"}
{"smiles": "Cc1noc(NS(=O)(=O)c2ccc(N)cc2)c1C", "AC50": "inactive"}
{"smiles": "O=[N+]([O-])c1cccc(/C=N\\Nc2ccc3ccccc3n2)c1O", "AC50": "3.16 µM (active)"}
{"smiles": "O=C(O)CCC(=O)N1CCOc2ccc(Cl)cc21", "AC50": "inactive"}
{"smiles": "COc1ccc(NC(=O)c2cccs2)c([N+](=O)[O-])c1", "AC50": "inactive"}
{"smiles": "Cc1cc(C2C(C#N)=C(N)Oc3n[nH]c(C)c32)c(C)s1", "note": "(centres undefined)", "AC50": "inactive"}
{"smiles": "CCOC(=O)CN(c1ccccn1)S(=O)(=O)c1ccccc1", "AC50": "inactive"}
{"smiles": "CCOC(=O)Cn1nc(C)n(-c2ccc(C)cc2)c1=O", "AC50": "inactive"}
{"smiles": "O=C(NCc1ccco1)c1ccc2c(=O)n(-c3ccccc3)c(=S)[nH]c2c1", "AC50": "inactive"}
{"smiles": "CCN(CC)C(=S)SSC(=S)N(CC)CC", "AC50": "inactive"}
{"smiles": "O=C1C2=C(NC(=S)NC2c2ccc(Cl)cc2)NC(c2ccc(Cl)cc2)N1c1ccc(Cl)cc1", "note": "(centres undefined)", "AC50": "15.8 µM (active)"}
{"smiles": "CCNc1ncc2nc(-c3ccccc3)c(=O)n(CCC#N)c2n1", "AC50": "0.501 µM (active)"}
{"smiles": "CCOc1cc(/C=C2/C(=O)N(c3ccccc3)N=C2C)ccc1OC(=O)c1ccco1", "AC50": "inactive"}
{"smiles": "CN(C)C(=O)c1ccc(-c2nc(Nc3ccccc3)c3ccccc3n2)cc1", "AC50": "inactive"}
{"smiles": "Cc1noc(C)c1C(=O)N1CCC2(CCN(Cc3ccncc3)CC2)CC1", "AC50": "inactive"}
{"smiles": "Fc1ccc2nc(Nc3nc4c(s3)CCCC4)sc2c1", "AC50": "inactive"}
{"smiles": "O=C1/C(=N\\O)Cc2ccccc21", "AC50": "inactive"}
{"smiles": "Cc1cc2ccccc2c[n+]1CC(O)C[n+]1cc2ccccc2cc1C", "AC50": "0.0251 µM (active)"}
{"smiles": "O=C(O)c1cc(S(=O)(=O)N2CCCCC2)ccc1F", "AC50": "inactive"}
{"smiles": "COc1ccc(-n2c(=O)c(-c3ccccc3)nc3cnc(N4CCNCC4)nc32)cc1", "AC50": "inactive"}
{"smiles": "CC1(C)Cc2c(ccc3ccccc23)C(=O)N1", "AC50": "inactive"}
{"smiles": "Cc1c(N(C)CS(=O)(=O)O)c(=O)n(-c2ccccc2)n1C", "AC50": "inactive"}
{"smiles": "Cc1ccccc1C(=O)NNC(=O)c1ccoc1C", "AC50": "inactive"}
{"smiles": "Cc1sc(NC(=O)c2ccccc2)c(C(=O)NCCN(C)C)c1C", "AC50": "14.1 µM (active)"}
{"smiles": "O=C1c2cccc3c(Cl)ccc(c23)C(=O)N1O", "AC50": "inactive"}
{"smiles": "O=Nc1c(-c2c(O)[nH]c3ccccc23)[nH]c2ccccc12", "AC50": "inactive"}
{"smiles": "COc1ccc(-n2c(C)cc(C=O)c2C)cc1Cl", "AC50": "inactive"}
{"smiles": "Cc1cccc(C(=O)NNC(=O)C(=O)NC(C)(C)C)c1", "AC50": "inactive"}
{"smiles": "O=c1nc(N2CCOCC2)ccn1-c1nc(-c2ccccc2)oc1-c1ccccc1", "AC50": "inactive"}
{"smiles": "CCOC(=O)c1c(NC(=S)NC(=O)c2cnn(CC)c2)sc2c1CCC(C)C2", "note": "(centres undefined)", "AC50": "inactive"}
{"smiles": "O=C(Cc1ccccc1)N/N=C/c1cc(Br)c(Br)o1", "AC50": "inactive"}
{"smiles": "O=C(O)[C@@H](O)[C@@H](O)[C@@H](O[C@H]1O[C@@H](CO)[C@@H](O)[C@@H](O)[C@@H]1O)[C@@H](O)CO", "AC50": "inactive"}
{"smiles": "CN(C)c1ccc(-c2nccc(NCc3cccs3)n2)cc1", "AC50": "0.126 µM (active)"}
{"smiles": "COc1cc(S(C)=O)ccc1-c1nc2ncccc2[nH]1", "note": "(centres undefined)", "activity, negative = inhibition": "-1.83% [at 25.6 µM] (inactive)"}
{"smiles": "C[C@@H](C(=O)O)[C@@H]1C[C@@]1(C)[C@@H](NC(=O)OCc1ccccc1)c1ccccc1", "AC50": "inactive"}
{"smiles": "CN(C)CCNC(=O)C(C(=O)c1ccc(F)cc1)n1ccccc1=O", "note": "(centres undefined)", "AC50": "inactive"}
